Experimental findings from ChEMBL document CHEMBL1157539, “Thousands of chemical starting points for antimalarial lead identification” (Nature, 2010) are described below.

Common to all, as to format: functional
Test [1] relates to Plasmodium falciparum. Kind of test: GSK_TCMDC: Inhibition of Plasmodium falciparum 3D7 in whole red blood cells, using parasite LDH activity as an index of growth. Test compounds present at 2uM.
Test [2] concerns Plasmodium falciparum. Description: GSK_TCMDC: Inhibition of Plasmodium falciparum Dd2 in whole red blood cells, using parasite LDH activity as an index of growth. Test compounds present at 2uM.
The next test relates to HepG2. Kind of test: GSK_TCMDC: Percent inhibition of human HepG2 cell line. Test compounds present at 10uM.

In the case of `CCn1c(SC)nnc1C1CCCN(CC(=O)Nc2nc3ccc(OC)cc3s2)C1` (configuration not stated), the Inhibition (in general, how much of the control response was suppressed) with Plasmodium falciparum [1] is on record as 97%; with Plasmodium falciparum [2], 81%; in the test with HepG2, 0%.
For the compound `O=C(C=Cc1ccccc1)Nc1ccc(C#CC=Cc2ccc(NC(=O)C=Cc3ccccc3)cc2)cc1`, the Inhibition in the test on Plasmodium falciparum [1] came out at 100%; in the test with Plasmodium falciparum [2], 3%; in the test on HepG2, 26%.
For the compound `COc1cccc(Nc2nc(C)cc(NCc3ccc(-c4c(C)noc4C)cc3)n2)c1`, the Inhibition is recorded as 98% in the test on Plasmodium falciparum [1], 42% in the test on Plasmodium falciparum [2] and 33% in the test on HepG2.
Taken in the same sequence, the figures for `COc1ccccc1-c1csc(C(=O)NCC2CCN(Cc3ccc(C(C)(C)C)cc3)C2)c1.O=C(O)C(F)(F)F` (configuration not stated) were 93%, 11% and 29%.
Taken in the same sequence, the figures for `CN(C)CCNCc1cccc(-c2ccc3c(Nc4ccc(F)cc4Cl)ccnc3c2)c1` were 100%, 98% and 17%.
In the same order, the values of `COc1ccc(CNC2CCN(C)CC2)cc1-c1ccc(S(=O)(=O)NCCc2ccccn2)c(F)c1.O=C(O)C(F)(F)F` are 100%, 55% and 3%.
Regarding `Cl.N=C(N)c1ccc(C=CC(=O)NCC(O)CNC(=O)C=Cc2ccc(C(=N)N)cc2)cc1` (configuration not stated), the Inhibition was found to be 90% in the test on Plasmodium falciparum [1], 80% in the test with Plasmodium falciparum [2] and 0% in the test on HepG2.
Take `CCc1c(CCNCCCCCNCCc2ccc(OC)c(OC)c2CC)ccc(OC)c1OC.Cl`: the results for the Inhibition in the test on Plasmodium falciparum [1], with Plasmodium falciparum [2] and in the test with HepG2 were 100%, 1% and 59%, respectively.
On to `CC(C)CN1CCC(COc2ccc3ncn(-c4cc(O[C@H](C)c5ccccc5C(F)(F)F)c(C(N)=O)s4)c3c2)CC1`, for which the Inhibition was 97% in the test with Plasmodium falciparum [1], 86% in the test on Plasmodium falciparum [2] and 46% in the test on HepG2.
Taken in the same sequence, the figures for `O=C(Nc1cccc(-c2ccc(-c3nc4cc(C(F)(F)F)ccc4[nH]3)s2)c1)c1cccnc1` were 100%, 99% and 74%.
As to `COc1ccc2nccc([C@@H](O)CN3CCC(NCc4ccc(OC)c(NC(C)=O)c4)CC3)c2c1`, the figures for the Inhibition with Plasmodium falciparum [1], in the test on Plasmodium falciparum [2] and in the test on HepG2 were 90%, 0% and 0%, respectively.
In the case of `CC(C)CNCc1ccc(-c2cccc(CNC3CCN(Cc4ccccc4)CC3)c2)cc1.O=C(O)C(F)(F)F`, the Inhibition with Plasmodium falciparum [1] stood at 100%; with Plasmodium falciparum [2] it was 100%; in the test with HepG2, 34%.
As for `CCc1c(C)nc(-n2nc(C)cc2NC(=O)C(CC)c2ccccc2)[nH]c1=O` (configuration not stated), the Inhibition is given as 97% with Plasmodium falciparum [1], 93% in the test on Plasmodium falciparum [2] and 41% in the test with HepG2.
Taken in the same sequence, the figures for `CC(C)(C)c1nn(-c2ccc(Cl)cc2)c2[nH]c(=O)c(CNCc3ccc4c(c3)OCO4)cc12` were 100%, 98% and 15%.
For `Cl.N#Cc1ccc2c(c1)CCN(CCC1CCC(NC(=O)/C=C/c3ccc4[nH]ccc4c3)CC1)CC2` (configuration not stated), the values for the Inhibition in the test with Plasmodium falciparum [1], with Plasmodium falciparum [2] and in the test on HepG2 were 93%, 27% and 2%, respectively.
Regarding `CC(C)C[C@H](NC(=O)c1cc(-c2ccc(C(C)(C)C)cc2)no1)C(=O)O.CC(C)C[C@H](NC(=O)c1conc1-c1ccc(C(C)(C)C)cc1)C(=O)O`, the figures for the Inhibition in the test on Plasmodium falciparum [1], in the test on Plasmodium falciparum [2] and in the test with HepG2 were 95%, 6% and 3%, respectively.
As to `COc1cc2c(cc1OC)C(C(=O)c1ccccc1)=NCC2.Cl`, the Inhibition is given as 85% with Plasmodium falciparum [1], 62% in the test with Plasmodium falciparum [2] and 19% with HepG2.
In the same order, the values of `Cc1[nH]c(C)c(-c2ccc(OCCn3cnc(Cl)c3Cl)cc2)c(=O)c1Br` are 95%, 35% and 2%.
In the same order, the values of `COc1ccc2c(c1)[nH]c1c(/C=C/c3ccc([N+](=O)[O-])cc3)nccc12` are 100%, 63% and 4%.
For `CCNc1cc(C(=O)N[C@@H](Cc2cc(F)cc(F)c2)[C@H](O)CNCc2cccc(C(F)(F)F)c2)cc(N2CCCCS2(=O)=O)c1.Cl`, the figures for the Inhibition in the test on Plasmodium falciparum [1], with Plasmodium falciparum [2] and in the test on HepG2 were 99%, 80% and 1%, respectively.
Turning to `Fc1ccc2c(NN=Cc3ccccc3)ccnc2c1`, the values for the Inhibition in the test on Plasmodium falciparum [1], in the test with Plasmodium falciparum [2] and with HepG2 were 100%, 99% and 1%, respectively.
In the same order, the values of `CC(C)(C)c1nn(-c2ccccc2)c2[nH]c(=O)c(CNC3CCCCC3)cc12` are 83%, 76% and 6%.
Taken in the same sequence, the figures for `NCCNC(=O)c1ccc(-c2cnc3[nH]cc(-c4ccc(C(N)=O)cc4)c3c2)cc1` were 99%, 98% and 2%.
Taken in the same sequence, the figures for `CNc1ccc(CNCc2cccc(-c3ccc(-c4nc5ccccc5[nH]4)cc3)c2)cc1.O=C(O)C(F)(F)F` were 100%, 80% and 18%.
`CCc1c(C(=O)NC2CCC(N3CCC(c4ccccc4OC)CC3)CC2)[nH]c2ccc(Br)cc12` (configuration not stated): the Inhibition with Plasmodium falciparum [1] is on record as 100%; in the test with Plasmodium falciparum [2], 98%; in the test with HepG2 it was 85%.
Taken in the same sequence, the figures for `FC(F)(F)c1ccc2[nH]ccc(=NN=Cc3cccnc3)c2c1` were 100%, 40% and 0%.
Turning to `COC(=O)c1cccc(CNCc2cccc(-c3ccc(-c4nc5cccc(C)c5[nH]4)s3)c2)c1.O=C(O)C(F)(F)F`, the Inhibition with Plasmodium falciparum [1] stood at 100%; with Plasmodium falciparum [2] it was 65%; in the test with HepG2 it was 0%.
Taken in the same sequence, the figures for `COc1cccc(NC(=O)Nc2ccc(C)c(-c3ccc(C(=O)Nc4ccncc4)cc3)c2)c1` were 99%, 64% and 45%.
In the same order, the values of `CN(C)CCNCc1cccc(-c2ccc3c(Nc4ccc(Oc5ccccc5)cc4)ccnc3c2)c1` are 100%, 99% and 31%.
